Results as given in ChEMBL document CHEMBL1961873, “Compounds: GSK PKIS; Assays: Nanosyn kinase panel” (2012).

What was measured:
[1] = biological target: Sphingosine kinase 1 (Homo sapiens) (UniProt Q9NYA1); conditions: at 1 µM;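 further: mean SPHK1 inhibition value reported from the GSK PKIS kinase panel screen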
[2] = biological target: T1, Sphingosine kinase 2 (Homo sapiens) (UniProt Q9NRA0); conditions: at 0.1 µM
T1 sequence (whole entry): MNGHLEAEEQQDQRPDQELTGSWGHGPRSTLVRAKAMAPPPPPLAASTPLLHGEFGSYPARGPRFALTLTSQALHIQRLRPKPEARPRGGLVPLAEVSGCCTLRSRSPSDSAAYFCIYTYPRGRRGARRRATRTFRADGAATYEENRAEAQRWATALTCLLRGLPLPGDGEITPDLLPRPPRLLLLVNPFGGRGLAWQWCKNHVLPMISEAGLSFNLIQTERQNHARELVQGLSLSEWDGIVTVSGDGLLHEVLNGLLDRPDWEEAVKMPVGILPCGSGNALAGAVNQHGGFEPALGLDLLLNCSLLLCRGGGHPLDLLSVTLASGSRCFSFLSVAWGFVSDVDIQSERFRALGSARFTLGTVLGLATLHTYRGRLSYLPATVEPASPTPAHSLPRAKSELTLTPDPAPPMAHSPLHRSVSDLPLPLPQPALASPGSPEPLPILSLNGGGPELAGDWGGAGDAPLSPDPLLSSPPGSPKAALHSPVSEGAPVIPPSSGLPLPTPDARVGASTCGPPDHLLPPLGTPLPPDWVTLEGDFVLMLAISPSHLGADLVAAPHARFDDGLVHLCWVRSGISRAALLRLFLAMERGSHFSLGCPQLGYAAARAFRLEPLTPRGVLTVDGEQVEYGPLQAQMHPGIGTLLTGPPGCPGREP

[3] = biological target: T1, Sphingosine kinase 2 (Homo sapiens); conditions: at 1 µM
[4] = biological target: Casein kinase II subunit alpha (Homo sapiens) (UniProt P68400); conditions: at 0.1 µM
Sequence of Casein kinase II subunit alpha (Homo sapiens) (P68400 whole entry, looked up): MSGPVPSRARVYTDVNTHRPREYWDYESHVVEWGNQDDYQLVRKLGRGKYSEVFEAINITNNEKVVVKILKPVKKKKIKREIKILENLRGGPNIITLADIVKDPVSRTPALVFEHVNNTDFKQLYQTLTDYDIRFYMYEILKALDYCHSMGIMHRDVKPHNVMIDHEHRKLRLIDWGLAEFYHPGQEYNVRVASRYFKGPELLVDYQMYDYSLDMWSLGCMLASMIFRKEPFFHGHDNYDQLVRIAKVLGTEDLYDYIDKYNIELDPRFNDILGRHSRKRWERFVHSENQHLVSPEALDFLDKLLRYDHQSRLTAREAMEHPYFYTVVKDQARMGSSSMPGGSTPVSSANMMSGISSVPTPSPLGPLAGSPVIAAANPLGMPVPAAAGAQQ

[5] = biological target: Casein kinase II subunit alpha (Homo sapiens) (UniProt P68400); conditions: at 1 µM
[6] = biological target: T2, Inhibitor of nuclear factor kappa-B kinase subunit alpha (Homo sapiens) (UniProt O15111); conditions: at 0.1 µM
T2 sequence (whole entry): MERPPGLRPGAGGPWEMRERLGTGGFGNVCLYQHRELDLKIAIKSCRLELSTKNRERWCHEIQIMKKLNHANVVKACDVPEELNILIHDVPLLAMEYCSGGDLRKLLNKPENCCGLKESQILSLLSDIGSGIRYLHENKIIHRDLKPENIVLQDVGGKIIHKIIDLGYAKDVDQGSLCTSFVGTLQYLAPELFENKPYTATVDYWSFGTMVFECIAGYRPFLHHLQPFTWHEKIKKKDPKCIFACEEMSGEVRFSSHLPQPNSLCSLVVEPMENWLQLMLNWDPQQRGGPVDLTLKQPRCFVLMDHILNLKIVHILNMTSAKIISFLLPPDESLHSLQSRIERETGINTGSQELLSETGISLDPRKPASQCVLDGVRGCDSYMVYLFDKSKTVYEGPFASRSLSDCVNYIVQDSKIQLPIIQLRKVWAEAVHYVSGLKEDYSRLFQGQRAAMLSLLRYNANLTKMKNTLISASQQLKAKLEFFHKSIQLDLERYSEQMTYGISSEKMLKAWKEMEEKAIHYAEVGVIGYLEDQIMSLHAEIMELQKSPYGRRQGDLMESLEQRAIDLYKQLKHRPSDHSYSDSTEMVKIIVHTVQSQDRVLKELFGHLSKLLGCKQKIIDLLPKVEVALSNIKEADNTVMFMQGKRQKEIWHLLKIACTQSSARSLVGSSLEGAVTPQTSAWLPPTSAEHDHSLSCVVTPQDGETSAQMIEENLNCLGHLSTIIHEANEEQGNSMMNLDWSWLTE

[7] = biological target: T2, Inhibitor of nuclear factor kappa-B kinase subunit alpha (Homo sapiens); conditions: at 1 µM
[8] = biological target: T3, Inhibitor of nuclear factor kappa-B kinase subunit beta (Homo sapiens) (UniProt O14920); conditions: at 0.1 µM
T3 sequence (whole entry): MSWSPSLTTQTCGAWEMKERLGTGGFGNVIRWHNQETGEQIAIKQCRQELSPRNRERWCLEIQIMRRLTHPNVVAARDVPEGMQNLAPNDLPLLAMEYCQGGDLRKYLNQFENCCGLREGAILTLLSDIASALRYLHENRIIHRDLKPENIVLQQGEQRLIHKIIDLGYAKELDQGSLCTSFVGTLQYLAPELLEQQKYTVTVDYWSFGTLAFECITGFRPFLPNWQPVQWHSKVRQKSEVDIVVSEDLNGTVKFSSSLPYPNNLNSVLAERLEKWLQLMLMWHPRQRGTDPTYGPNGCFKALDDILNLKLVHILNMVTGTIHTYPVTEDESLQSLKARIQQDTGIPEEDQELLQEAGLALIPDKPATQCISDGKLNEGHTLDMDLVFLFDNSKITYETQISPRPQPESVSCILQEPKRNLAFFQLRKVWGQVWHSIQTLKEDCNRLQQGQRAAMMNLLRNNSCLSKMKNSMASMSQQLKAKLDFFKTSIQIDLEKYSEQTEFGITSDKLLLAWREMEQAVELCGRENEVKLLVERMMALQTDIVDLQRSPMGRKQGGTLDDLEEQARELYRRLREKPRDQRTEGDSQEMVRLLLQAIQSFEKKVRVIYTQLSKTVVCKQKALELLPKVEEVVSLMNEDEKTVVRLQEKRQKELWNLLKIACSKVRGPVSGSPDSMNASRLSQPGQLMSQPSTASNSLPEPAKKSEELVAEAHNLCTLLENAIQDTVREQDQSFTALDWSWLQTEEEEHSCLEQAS

[9] = biological target: T3, Inhibitor of nuclear factor kappa-B kinase subunit beta (Homo sapiens); conditions: at 1 µM
[10] = biological target: T4, Inhibitor of nuclear factor kappa-B kinase subunit epsilon (Homo sapiens) (UniProt Q14164); conditions: at 0.1 µM;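 further: mean inhibition of IKKε reported, from the GSK PKIS dataset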
T4 sequence (whole entry): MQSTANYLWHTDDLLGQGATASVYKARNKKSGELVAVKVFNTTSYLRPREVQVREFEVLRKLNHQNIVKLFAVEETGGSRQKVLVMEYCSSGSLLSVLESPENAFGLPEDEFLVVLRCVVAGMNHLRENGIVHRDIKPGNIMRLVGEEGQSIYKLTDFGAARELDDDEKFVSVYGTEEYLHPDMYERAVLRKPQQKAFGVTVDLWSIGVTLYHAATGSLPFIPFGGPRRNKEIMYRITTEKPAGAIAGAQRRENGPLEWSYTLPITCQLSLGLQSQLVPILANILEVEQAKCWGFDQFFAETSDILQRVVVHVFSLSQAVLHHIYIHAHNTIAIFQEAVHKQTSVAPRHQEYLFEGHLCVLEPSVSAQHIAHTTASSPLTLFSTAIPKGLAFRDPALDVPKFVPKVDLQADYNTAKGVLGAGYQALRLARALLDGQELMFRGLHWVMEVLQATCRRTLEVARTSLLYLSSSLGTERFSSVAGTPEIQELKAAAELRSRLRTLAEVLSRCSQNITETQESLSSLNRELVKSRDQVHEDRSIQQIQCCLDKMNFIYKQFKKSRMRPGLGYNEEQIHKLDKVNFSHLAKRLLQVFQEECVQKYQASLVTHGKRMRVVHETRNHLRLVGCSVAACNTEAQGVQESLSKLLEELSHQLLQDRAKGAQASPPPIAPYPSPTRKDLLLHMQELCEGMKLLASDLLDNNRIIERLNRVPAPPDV

Sequence of Sphingosine kinase 1 (Homo sapiens) (Q9NYA1 whole entry): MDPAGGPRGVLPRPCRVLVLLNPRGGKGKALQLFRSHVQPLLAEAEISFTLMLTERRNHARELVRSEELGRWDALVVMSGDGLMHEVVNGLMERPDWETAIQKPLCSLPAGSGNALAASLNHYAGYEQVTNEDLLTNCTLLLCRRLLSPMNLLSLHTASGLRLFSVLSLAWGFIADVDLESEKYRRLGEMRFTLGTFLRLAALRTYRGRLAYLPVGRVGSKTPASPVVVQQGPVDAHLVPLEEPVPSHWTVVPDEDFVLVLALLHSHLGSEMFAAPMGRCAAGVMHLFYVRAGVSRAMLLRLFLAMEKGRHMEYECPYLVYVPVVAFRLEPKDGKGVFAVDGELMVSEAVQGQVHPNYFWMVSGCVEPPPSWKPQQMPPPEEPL

Question: With `CN(C)CCCn1c(-c2nonc2N)nc2cnccc21` as the compound, how does the inhibition [1] read?
Answer: -0.88%

Question: And the inhibition [2]?
Answer: 0.92%

Question: What about the inhibition [3] of the same compound?
Answer: 0.09%

Question: And the inhibition [4]?
Answer: 1.4%

Question: What about the inhibition [5] of the same compound?
Answer: -1.56%

Question: What about the inhibition [6] of the same compound?
Answer: 5.57%

Question: And the inhibition [7]?
Answer: 4.33%

Question: What about the inhibition [8] of the same compound?
Answer: 6.47%

Question: And the inhibition [9]?
Answer: 4.26%

Question: What about the inhibition [10] of the same compound?
Answer: 4.73%
